Compounds with a hit are over-represented: about 3% of the library has one in this group of screens.
SENP6 block = SENP6 protease inhibitors, primary screen, biochemical, luminescence, uHTS | Sentrin-specific protease 6 (Homo sapiens), Q9GZR1 | Recombinant SENP6 catalytic domain, aminoluciferin luminescence | inhibition, % at 10 µM | 330,000 tested, 1.8% active | AID 2599, 2010;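 active = inhibition above about 50% at the single tested dose, limit read from the data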;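 note: plate controls were DMSO wells with enzyme for no effect and DMSO wells lacking enzyme for full effect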
Target sequence (Q9GZR1 628-1112 limits assumed): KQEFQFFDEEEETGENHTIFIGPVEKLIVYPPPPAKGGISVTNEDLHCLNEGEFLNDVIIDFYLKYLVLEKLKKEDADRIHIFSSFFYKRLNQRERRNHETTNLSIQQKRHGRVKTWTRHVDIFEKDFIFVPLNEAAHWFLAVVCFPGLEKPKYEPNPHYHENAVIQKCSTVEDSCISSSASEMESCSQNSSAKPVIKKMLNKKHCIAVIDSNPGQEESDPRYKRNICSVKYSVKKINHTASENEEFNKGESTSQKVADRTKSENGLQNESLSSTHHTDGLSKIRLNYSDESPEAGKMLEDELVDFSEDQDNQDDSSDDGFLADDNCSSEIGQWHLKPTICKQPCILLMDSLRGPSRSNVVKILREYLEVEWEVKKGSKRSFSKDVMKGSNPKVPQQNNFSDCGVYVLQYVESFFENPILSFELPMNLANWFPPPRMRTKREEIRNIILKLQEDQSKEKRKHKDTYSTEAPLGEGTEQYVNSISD
SENP7 block = SENP7 protease inhibitors, primary screen, biochemical, luminescence, uHTS. recombinant SENP7, Z-RLRGG-aminoluciferin luminescence, 40 min. inhibition, % at 5 µM. 330,000 tested, 1.5% active;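 active = inhibition above about 50% at the single test dose, limit read from the data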;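 note: plate controls were DMSO with enzyme for no effect and no enzyme buffer wells for full effect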
TRAIL sens C8 = viability loss with TRAIL in NB7+C8 cells, primary screen, TRAIL sensitizer project, cell-based, ATPlite luminescence. inhibition (viability loss, TRAIL sensitization), % at 10 µM. 360,000 tested, 1% active. AID 624354, 2012;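 active = compounds causing at least 50% loss of cell viability in the single-dose screen, relative to plate controls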
SENP8 block-1 = SENP8 protease inhibitors, primary screen, biochemical, luminescence; AID 2540, 2010; inhibition, % at 10 µM; 330,000 tested, 1.2% active; purified SENP8, Z-RLRGG-aminoluciferin cleavage; in the data active = inhibition above about 50%
SENP8 block-2 = human SENP8 protease inhibitors, primary screen, biochemical, fluorescence, Nedd8 protein substrate, uHTS. Sentrin-specific protease 8 (Homo sapiens), Q96LD8. recombinant SENP8. inhibition, % at 20 µM. 360,000 tested, 0.64% active; in the data active = inhibition mostly above about 40%, no sharp cut-off; inactive = mostly below about 27%
PPC-1+TRAIL kill = compounds killing PPC-1 cancer cells with TRAIL present, primary screen, TRAIL potentiator project, ATPLite luminescence, uHTS; PPC-1 cells + TRAIL, ATPLite viability luminescence; cell killing (% activity), % at 4 µM or 5 µM; 220,000 tested, 0.41% active;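 active = cell killing above 50% in the first pass at 4 µM, then a duplicate retest at 5 µM averaging 50% or more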;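 note: plate controls were cells with TRAIL plus DMSO for no effect and medium-only wells lacking cells for full effect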
SENP8 conf = SENP8 protease inhibitors, retest, confirmation, biochemical, luminescence, single concentration | shares compounds with SENP7 block | Recombinant SENP8, Z-RLRGG-aminoluciferin luminescence, 60 min | inhibition, % at 12.5 µM | 6,200 tested, 40% active | AID 488912, 2010;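 active = mean inhibition across replicates above about 50%, limit read from the data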
SENP6 conf = SENP6 protease inhibitors, confirmation, biochemical, luminescence, single concentration; inhibition, % at 12.5 µM; 6,200 tested, 58% active; shares compounds with SENP7 block; recombinant SENP6, Z-RLRGG-aminoluciferin luminescence; AID 488915, 2010
SENP7 confirm = SENP7 protease inhibitors, retest, confirmation, biochemical, luminescence, single concentration; inhibition, % at 12.5 µM; recombinant SENP7, Z-RLRGG-aminoluciferin luminescence, 40 min; 6,200 tested, 69% active; shares compounds with SENP7 block; AID 488917, 2010
Casp3 select = caspase-3 protease inhibitors, confirmation, selectivity assay for SENP inhibitor project, biochemical, single concentration; inhibition, % at 12.5 µM; AID 488918, 2010; purified caspase-3, Z-DEVD-aminoluciferin luminescence, 60 min; 6,200 tested, 60% active; shares compounds with SENP7 block;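 active = mean inhibition above about 50%, limit read from the data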;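 note: plate controls were enzyme with DMSO for no effect and wells without caspase-3 for full effect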
Target sequence (P42574 28-227 limits assumed): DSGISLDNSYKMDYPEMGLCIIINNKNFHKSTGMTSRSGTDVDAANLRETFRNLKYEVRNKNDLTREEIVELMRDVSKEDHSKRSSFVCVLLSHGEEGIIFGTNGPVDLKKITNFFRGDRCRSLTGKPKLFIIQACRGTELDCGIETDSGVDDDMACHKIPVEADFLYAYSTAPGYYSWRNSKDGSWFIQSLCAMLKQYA
Luc interf = luminescence interference (SENP counter-screen); Pre-incubated SENP8/Z-RLRGG-aminoluciferin, luciferase luminescence interference; 6,200 tested, 39% active; AID 488919; shares compounds with SENP7 block; inhibition, % at 12.5 µM;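 active = mean inhibition above about 50% when retested at one dose, limit read from the data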;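 note: plate controls were DMSO wells with completed reaction for no effect and substrate without enzyme for full effect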
The depositor's hits bear a star; . = no result given.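 Rule for the calls, unless noted: active = mean inhibition above about 50% in the one-dose retest (limit read from the data); inactive = the rest.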

SMILES | SENP6 block | SENP7 block | TRAIL sens C8 | SENP8 block-1 | SENP8 block-2 | PPC-1+TRAIL kill | SENP8 conf | SENP6 conf | SENP7 confirm | Casp3 select | Luc interf
COc1ccccc1NC(=S)NCc1cccnc1 | 5 | 2 | -2 | -1 | 17 | 21 | . | . | . | . | .
COc1ccc(NC(=O)c2ccc3c(c2)OCO3)cc1 | 68* | 60* | 41 | 62* | 13 | . | 63* | 61* | 87* | 88* | 72*
CC(C)(C)/C(O)=C/c1nc2ccccc2[nH]c1=O | -7 | -4 | -2 | 4 | -14 | -20 | . | . | . | . | .
CCC(C)c1ccc(NC(=O)c2ccco2)cc1 (stereo unspecified) | 85* | 74* | 73* | 70* | 8 | . | 79* | 78* | 94* | 71* | 67*
Cc1cc(O)c(-c2cc(C(=O)Nc3cccnc3)[nH]n2)cc1C | 2 | 71* | 26 | -12 | 15 | 1 | -3 | -5 | 66* | 46 | -5
Cc1ccc(C(=O)Nc2cccc(C(=O)O)c2)cc1 | 92* | 99* | . | 95* | . | 38 | 99* | 100* | 103* | 96* | 98*
O=C(O)c1ccc(S(=O)(=O)NN=Cc2c[nH]c3ccccc23)cc1 | . | . | -22 | . | 28 | . | . | . | . | . | .
CC(=O)Oc1ccc(C(=O)Cc2ccc3ccccc3n2)c(O)c1C | -7 | 74* | 43 | 1 | 33 | 14 | -24 | -14 | -4 | -1 | -4
COc1ccc(OCC(=O)Nc2cccc(S(=O)(=O)N(C)c3ccccc3)c2)c([N+](=O)[O-])c1 | -2 | -5 | -3 | 2 | 16 | . | . | . | . | . | .
COc1ccc(NC(=O)Nc2cccc3c2O[C@@H](CN(C)S(=O)(=O)c2cn(C)cn2)[C@@H](C)CN([C@H](C)CO)C3=O)cc1 | 0 | 1 | 12 | 7 | 10 | . | . | . | . | . | .
Fc1ccc(/C=N/Nc2nnnn2-c2ccccc2)cc1 | -6 | -4 | -6 | -10 | 8 | 6 | . | . | . | . | .
CSc1ccc(/C=C(\C(=O)O)c2ccc(S(=O)(=O)N3CCCC3)s2)cc1 | 4 | -12 | -15 | -5 | -432 | . | . | . | . | . | .
O=C(Nc1ccc(N2CCOCC2)cc1)c1nc2ccccc2s1 | 95* | 98* | 16 | 75* | 37 | 33 | -23 | 12 | 26 | 17 | 45
O=c1c2ccccc2cnn1CCOc1cccc(Br)c1 | 74* | 58* | 23 | 60* | 8 | . | 55* | 68* | 86* | 58* | 6
Cc1ccc(NS(=O)(=O)c2ccc(C)c(NC(=O)c3ccc(S(=O)(=O)N4CCCCCC4)cc3)c2)c(C)c1 | . | . | -6 | . | 16 | . | . | . | . | . | .
CC1(C(=O)Nc2cccc3c2CCCC3)CCN1C(=O)CCC1CCCC1 (stereo unspecified) | . | . | 6 | . | -14 | . | . | . | . | . | .
Cc1c(C(=O)CN2CCCC(C)(C)C2)c2ccccc2n1C | 26 | 5 | -25 | 0 | 20 | . | . | . | . | . | .
O=C(Nc1ccc(N2CCCCC2)cc1)c1ccc(F)cc1F | 88* | 80* | 36 | 77* | 7 | 14 | 33 | 77* | 88* | 84* | 14
O=C(CCCN1C(=O)/C(=C/c2ccc3c(c2)OCO3)SC1=S)Nc1ccc(C(=O)O)cc1 | 93* | 78* | 8 | 86* | 29 | . | -13 | 3 | 14 | 16 | 16
O=C(NNC(=O)c1cc2ccccc2o1)c1ccc(Cl)cc1 | -3 | -5 | 5 | 0 | 12 | 12 | . | . | . | . | .
COc1ccc(C(C)(C)C)cc1NC(=O)COC(=O)C1=NNC(=O)CC1 | -3 | 10 | -3 | 2 | 12 | . | . | . | . | . | .
Nc1ccc(Br)c2cccnc12 | 85* | 62* | 4 | 75* | 35 | 10 | 27 | 63* | 33 | 2 | -3
Fc1ccc(-n2nnc(-c3cccnc3Cl)n2)cc1 | 74* | 81* | 42 | 72* | 13 | 35 | 73* | 75* | 92* | 84* | 74*
O=C(Cc1ccc(NC(=O)C2CCN(C(=O)C3CCCCC3)CC2)cc1)Nc1ccc(C(=O)N2CCOCC2)cc1 | . | . | 5 | . | 2 | . | . | . | . | . | .
O=C1CC(c2ccc3c(c2)OCCO3)Oc2ccccc21 (stereo unspecified) | 7 | 9 | 2 | 0 | 2 | . | . | . | . | . | .
SMILES | SENP6 block | SENP7 block | TRAIL sens C8 | SENP8 block-1 | SENP8 block-2 | PPC-1+TRAIL kill | SENP8 conf | SENP6 conf | SENP7 confirm | Casp3 select | Luc interf
O=C(CN1C(=O)NC2(CCCC2)C1=O)N1CCN(c2ccccc2Cl)CC1 | 0 | 6 | 7 | -1 | 0 | . | . | . | . | . | .
O=C(Nc1ccc2ccccc2n1)Nc1ccccc1F | -9 | 5 | 10 | -2 | 14 | . | . | . | . | . | .
O=C(O)C1CCCN1C(=O)C1CCN(S(=O)(=O)c2cccc(C(F)(F)F)c2)CC1 (stereo unspecified) | -5 | 3 | 6 | -9 | 16 | . | . | . | . | . | .
COc1ccccc1CNC(=O)/C(C#N)=C/c1ccc(OC)c(OC)c1OC | -3 | 4 | -7 | 2 | 8 | . | . | . | . | . | .
COc1ccc(Cn2cc(CN3CC(N4CCCC4)CS3(=O)=O)nn2)cc1 (stereo unspecified) | . | . | 8 | . | 4 | . | . | . | . | . | .
COc1ccccc1C(=O)Nc1nsc(-c2ccccc2)n1 | 61* | 53* | 27 | 28 | 11 | 18 | 54* | 52* | 75* | 66* | 59*
O=C(Nc1nc2ccccc2s1)c1ccc([N+](=O)[O-])o1 | 76* | 60* | 16 | 50* | 6 | . | -28 | -20 | -6 | -6 | -6
CN1CCN(c2cc(N3CCN(C(=O)c4ccco4)CC3)c3c4c(onc24)-c2ccccc2C3=O)CC1 | 55* | 21 | 19 | 38 | 65* | . | 4 | 18 | 12 | 16 | 12

Assay outcomes (PubChem)
